Assay results from PubChem BioAssay.
Active and inactive are the calls of the source.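 The calls were made as follows: active = GFP response above 150% of the DMSO level; inconclusive = fewer than 70 events counted for a yeast strain; inactive = the rest.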

Assay: yeast AGP1-GFP fluorescence change, single-dose – cell-based, flow cytometry, S. cerevisiae, cherry picks, confirmation (AID 2273);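 also: median GFP channel fluorescence over the whole cell population gate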
Conditions: S. cerevisiae AGP1-GFP strain, 3 h, at 10 µM

GFP response, % of DMSO, inactive:
COc1cccc2cc(C(=O)N3CCN(C/C=C/c4ccccc4)CC3)c(=O)oc12 96.7%
O=S(=O)(/N=C(\Sc1ccc(Cl)cc1)c1ccccc1)c1ccccc1 101%
Cc1ccc(/C=c2\sc3nc(-c4cccs4)nn3c2=O)o1 95.4%
N=c1n(CCN2CCCCC2)c2ccccc2n1CC(=O)c1ccc(Cl)c(Cl)c1 99.4%
COc1ccc(/C=C/C(=O)NC(=S)NNC(=O)c2cnccn2)cc1 78.5%
CCCCNc1c(-c2ccc(SC(C)CC)cc2)nc2ccccn12 (stereo not given) 93.3%
CCOC(=O)Cc1csc(NC(=O)CSc2nnc(-c3ccc(C)cc3)o2)n1 104%
COc1ccc(C2=NN(S(C)(=O)=O)C(c3ccc4nccnc4c3)C2)cc1 (stereo not given) 97.6%
Oc1c(Br)cc(Br)cc1C=Nc1ccc2c(c1)OCO2 99.3%
CCOc1ccc(Nc2nc(N(C)c3ccccc3)nc(N)c2[N+](=O)[O-])cc1 113%
CC[n+]1cc(C)ccc1/C=C/c1ccc(N(C)C)cc1 104%
COc1ccc(/C=C/C(=O)c2ccc(OC)cc2O)cc1 100%
COc1ccc(-c2sc(C(=O)c3ccc(Cl)cc3Cl)cc2CC(=O)O)cc1 101%
Cn1c(=O)[nH]c(=O)c2c1nc(N1CCCCC1)n2CCOc1ccccc1 104%
COCc1nnc(NC(=O)c2ccc(S(=O)(=O)N3CCCCCC3)cc2)o1 101%
CC(C)c1ccc(C2C3CSCC=C3C(C#N)=C(N)C2(C#N)C#N)cc1 (stereo not given) 105%
CC(C)(C)C(=O)C(Cl)C(=O)Nc1ccccc1 (stereo not given) 135%
CCOC(=O)CSC1=NC(=O)/C(=C\c2ccc(Cl)cc2)S1 116%
Cc1ccc(/C=C/C(=O)N2CC(C)CC(C)C2)o1 (stereo not given) 105%
CCOc1c(Br)ccc2c1sc1nc[nH]c(=O)c12 99.1%
Cc1cc(NC(=O)c2cc3ccccc3o2)ccc1NC(=O)c1ccccc1 95.4%
COc1ccc(C(=O)Nc2cccc(C)c2)cc1 101%
O=C1c2ccccc2C(=O)c2c([N+](=O)[O-])ccc(O)c21 106%
Nc1ccccc1NC(=O)c1ccccc1 98.4%
Cc1ccccc1N1C(=O)c2cccc3c(N(C)CCO)ccc(c23)C1=O 103%
O=C(/C=C/c1ccccc1)Nc1ncn[nH]1 98%
CCCCCCCCC/C(=N\O)c1ccccn1 89.3%
COc1cccc2c1Oc1ncccc1N(C(=O)CCC(=O)NCc1ccc(C)cc1)C2 106%
C/C(=N\NC(=O)c1ccc(Br)cc1)c1ccccc1 94.3%
NS(=O)(=O)c1ccc(S(=O)(=O)c2ccccc2)nc1 95.6%
Cc1nn(Cc2ccc([N+](=O)[O-])cc2)c(=O)n1-c1cccc(Cl)c1 95.4%
O=C(c1ccccc1Br)N1CCN(c2ccccc2)CC1 94.3%
Cc1c(NC(=O)Nc2ccc3c(c2)OCO3)c(=O)n(-c2ccccc2)n1C 96.7%
COc1ccc(C(=O)/C=C/c2ccccc2C(F)(F)F)cc1 99.7%
CCc1noc(C)c1C(=O)Nc1nc(-c2cc(C)ccc2C)c(C)s1 94.1%
CC(C)(C)n1nc(-c2ccc(Cl)cc2)c2c(N)ncnc21 106%
O=c1oc2cc(Oc3c([N+](=O)[O-])cc(C(F)(F)F)cc3[N+](=O)[O-])ccc2c2c1CCCC2 108%
Cc1occc1-c1nnc(-c2cc([N+](=O)[O-])cc([N+](=O)[O-])c2)o1 135%
CCOc1ccc(Nc2ccc(C(=O)O)cc2[N+](=O)[O-])cc1 97.8%
Cc1nnc(NC(=O)c2csc3c2CCC(C)C3)s1 (stereo not given) 93%

Assay: TOR pathway CIT2 reporter hit retest – S. cerevisiae, GFP fusion, cherry picks, mother/daughter gates, confirmation (AID 2274)
Conditions: S. cerevisiae CIT2-GFP strain, flow cytometry, 3 h; at 10 µM; stronger effect = higher value

GFP response, % of DMSO, inactive:
COc1cccc2cc(C(=O)N3CCN(C/C=C/c4ccccc4)CC3)c(=O)oc12 95.9%
O=S(=O)(/N=C(\Sc1ccc(Cl)cc1)c1ccccc1)c1ccccc1 90.3%
Cc1ccc(/C=c2\sc3nc(-c4cccs4)nn3c2=O)o1 104%
N=c1n(CCN2CCCCC2)c2ccccc2n1CC(=O)c1ccc(Cl)c(Cl)c1 96.5%
COc1ccc(/C=C/C(=O)NC(=S)NNC(=O)c2cnccn2)cc1 115%
CCCCNc1c(-c2ccc(SC(C)CC)cc2)nc2ccccn12 (stereo not given) 92.6%
CCOC(=O)Cc1csc(NC(=O)CSc2nnc(-c3ccc(C)cc3)o2)n1 104%
COc1ccc(C2=NN(S(C)(=O)=O)C(c3ccc4nccnc4c3)C2)cc1 (stereo not given) 92.6%
Oc1c(Br)cc(Br)cc1C=Nc1ccc2c(c1)OCO2 97.8%
CCOc1ccc(Nc2nc(N(C)c3ccccc3)nc(N)c2[N+](=O)[O-])cc1 104%
CC[n+]1cc(C)ccc1/C=C/c1ccc(N(C)C)cc1 134%
COc1ccc(/C=C/C(=O)c2ccc(OC)cc2O)cc1 102%
COc1ccc(-c2sc(C(=O)c3ccc(Cl)cc3Cl)cc2CC(=O)O)cc1 104%
Cn1c(=O)[nH]c(=O)c2c1nc(N1CCCCC1)n2CCOc1ccccc1 103%
COCc1nnc(NC(=O)c2ccc(S(=O)(=O)N3CCCCCC3)cc2)o1 97.3%
CC(C)c1ccc(C2C3CSCC=C3C(C#N)=C(N)C2(C#N)C#N)cc1 (stereo not given) 99.7%
CC(C)(C)C(=O)C(Cl)C(=O)Nc1ccccc1 (stereo not given) 126%
CCOC(=O)CSC1=NC(=O)/C(=C\c2ccc(Cl)cc2)S1 88.9%
Cc1ccc(/C=C/C(=O)N2CC(C)CC(C)C2)o1 (stereo not given) 106%
CCOc1c(Br)ccc2c1sc1nc[nH]c(=O)c12 100%
Cc1cc(NC(=O)c2cc3ccccc3o2)ccc1NC(=O)c1ccccc1 101%
COc1ccc(C(=O)Nc2cccc(C)c2)cc1 111%
O=C1c2ccccc2C(=O)c2c([N+](=O)[O-])ccc(O)c21 92.2%
Nc1ccccc1NC(=O)c1ccccc1 101%
Cc1ccccc1N1C(=O)c2cccc3c(N(C)CCO)ccc(c23)C1=O 101%
O=C(/C=C/c1ccccc1)Nc1ncn[nH]1 97.8%
CCCCCCCCC/C(=N\O)c1ccccn1 97.2%
COc1cccc2c1Oc1ncccc1N(C(=O)CCC(=O)NCc1ccc(C)cc1)C2 98.8%
C/C(=N\NC(=O)c1ccc(Br)cc1)c1ccccc1 99.7%
NS(=O)(=O)c1ccc(S(=O)(=O)c2ccccc2)nc1 103%
Cc1nn(Cc2ccc([N+](=O)[O-])cc2)c(=O)n1-c1cccc(Cl)c1 99.7%
O=C(c1ccccc1Br)N1CCN(c2ccccc2)CC1 93.9%
Cc1c(NC(=O)Nc2ccc3c(c2)OCO3)c(=O)n(-c2ccccc2)n1C 96.4%
COc1ccc(C(=O)/C=C/c2ccccc2C(F)(F)F)cc1 107%
CCc1noc(C)c1C(=O)Nc1nc(-c2cc(C)ccc2C)c(C)s1 106%
CC(C)(C)n1nc(-c2ccc(Cl)cc2)c2c(N)ncnc21 44.4%
O=c1oc2cc(Oc3c([N+](=O)[O-])cc(C(F)(F)F)cc3[N+](=O)[O-])ccc2c2c1CCCC2 100%
Cc1occc1-c1nnc(-c2cc([N+](=O)[O-])cc([N+](=O)[O-])c2)o1 87.2%
CCOc1ccc(Nc2ccc(C(=O)O)cc2[N+](=O)[O-])cc1 98.8%
Cc1nnc(NC(=O)c2csc3c2CCC(C)C3)s1 (stereo not given) 78.2%
